# Source: PubChem BioAssay
# MCF10A rereplic = inducers of DNA re-replication in MCF 10A breast cells; 350,000 compounds, 2.9% hits; MCF 10A DNA re-replication, Hoechst nuclear intensity, 48 h; Potency, µM (highest dose often 46.1 µM), for the others: at the top dose activity, positive = re-replication, actives largely listed as activators; also: potency is read from the fitted curve at half-maximal effect; % of control where 0% means no effect; nearly all actives have a fitted effect of over 50% in size
# KB-3-1 cytotox = KB-3-1 parental cell cytotoxicity; KB-3-1 viability, CellTiter-Glo ATP luminescence, 72 h; Potency, µM (doses to about 46.1 µM), usual class: cytotoxic; 400,000 compounds, 1.4% hits; AID 1347075; also: potency is read from the fitted curve at half-maximal effect; % is scaled to controls: 0 for no effect and ±100 for the full control effect; nearly all actives have a fitted effect of over 60% in size
#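 Parental KB-3-1 adenocarcinoma cells in phenol-red-free DMEM with 10% FBS were pin-treated with compounds at several concentrations, incubated 72 h at 37 °C, and viability read by CellTiter-Glo luminescence; concentration-effect curves were fitted after normalization.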
# D3 antag = D3 dopamine receptor (human) antagonism | max response, negative = inhibition, % | D3R cells, DiscoveRx beta-arrestin luminescence, antagonist mode; active compounds read low | P35462 | 360,000 compounds, 2.5% hits; in the data active = max response below about -50%; inconclusive = no clear call, values can overlap the other calls; also: % is scaled to controls: 0 for no effect and ±100 for the full control effect
# Target sequence (P35462 whole entry, looked up): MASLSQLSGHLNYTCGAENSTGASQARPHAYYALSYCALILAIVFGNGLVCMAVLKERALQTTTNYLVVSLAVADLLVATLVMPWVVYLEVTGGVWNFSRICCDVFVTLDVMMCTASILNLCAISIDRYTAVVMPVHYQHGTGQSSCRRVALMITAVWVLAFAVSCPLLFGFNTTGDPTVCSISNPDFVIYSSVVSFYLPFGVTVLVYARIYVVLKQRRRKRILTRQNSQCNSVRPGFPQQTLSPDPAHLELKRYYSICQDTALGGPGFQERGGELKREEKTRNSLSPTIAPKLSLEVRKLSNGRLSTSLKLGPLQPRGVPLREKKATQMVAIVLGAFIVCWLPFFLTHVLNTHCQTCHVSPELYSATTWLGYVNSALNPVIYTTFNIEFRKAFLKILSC
#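 Cells expressing the human receptor were seeded at 1500 cells/well, incubated overnight at 37 degrees C in 5% CO2, then exposed to library compounds with dopamine controls for 90 minutes at 37 degrees C before luminescent detection.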
# DRD3 agonist = agonists of human D3 dopamine receptor | max activation, % | P35462 | D3R DiscoveRx beta-arrestin cells, luminescence, 90 min | 410,000 compounds, 0.58% hits; in the data active = max activation above about 30%; also: 0% is about no effect
#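 Agonist mode: compounds and dopamine controls were applied to plated cells for 90 min at 37 degrees C after an overnight attachment at 1500 cells/well. Luminescent read-out followed 30 - 60 minutes at room temperature with DiscoveRx detection reagent.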
# KB-V1 cytotox = KB-V1 MDR subline cytotoxicity | KB-V1 MDR cells viability, CellTiter-Glo, 72 h | Potency, µM (titrated, usually from 46.1 µM), actives largely listed as cytotoxic | 400,000 compounds, 3.4% hits | AID 1347076; also: potency is read from the fitted curve at half-maximal effect; % is scaled to controls: 0 for no effect and ±100 for the full control effect; nearly all actives have a fitted effect of over 60% in size
#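 In this primary screen, KB-V1 cells overexpressing P-gp are incubated with library compounds (lowest to highest concentration) for 72 h at 37 degrees C before a luminescent ATP viability read.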
# SW480 rerep = induces DNA re-replication in SW480 colon adenocarcinoma cells; AID 624297; Potency, µM (series often up to 46.1 µM), for inactives: at the top dose re-replication activation, usual class: activators; 340,000 compounds, 1.8% hits; SW480 DNA re-replication, Hoechst DNA content imaging, 48 h; also: potency is read from the fitted curve at half-maximal effect; % of control where 0% means no effect; nearly all actives have a fitted effect of over 55% in size
#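 Per well, 250 cells were exposed to pinned compound for 48 hr. Nuclear DNA was visualised with Hoechst (40 min, 37 C) and total object intensity recorded by fluorescence scanning.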
# * = called active by the depositor; i = inactive; ? = inconclusive; · = not tested or not shown; [ ] = dose if it differs, or a comment. This is a sample that favours compounds with a hit; in the whole collection about 8.9% have one here. Unless noted, calls follow the shape of the dose curve; as a rule, active = well fitted curve in the direction sought with a large enough effect; inconclusive = small, poorly fitted or top-dose-only effect, or another doubt; inactive = no such curve, though single readings can be large; an effect the other way counts as inactive or inconclusive.
SMILES,MCF10A rereplic,KB-3-1 cytotox,D3 antag,DRD3 agonist,KB-V1 cytotox,SW480 rerep
COc1ccc(C(=O)Nc2cccc(C(=O)N3CCCC3)c2)cc1,-5%,i,-8,23,21µM*,-9%
O=C(NCC(c1cccnc1)N1CCc2ccccc2C1)C(=O)Nc1ccc(F)cc1F (stereo not drawn),·,i,·,-13,i,·
CCC(=O)N1CCc2cc(Br)cc(S(=O)(=O)NCCc3ccc(C)cc3)c21,·,·,·,-27,·,·
O=C(CSc1nc(-c2ccccc2)[nH]c1-c1ccc(F)cc1)NC1CCCC1,·,i,·,-19,i,·
CCOC(=O)c1c(-c2cccs2)csc1NC(C)=O,13%,i,0,-10,i,-9%
CSc1ccccc1NC(=O)c1ccccc1N(Cc1ccccc1)S(C)(=O)=O,0%,i,21,1,9.2µM*,-3%
COc1cccc(NC(=O)C2(C)CCN2C(=O)CCc2ccc(Cl)cc2Cl)c1 (stereo not drawn),·,i,-60*,-5,?,·
COc1cc(-c2noc(CSc3nc(-c4ccccc4)cc(=O)[nH]3)n2)cc(OC)c1OC,·,i,·,3,i,·
CC1=C(Nc2ccc(C(=O)O)cc2)C(=O)c2ccccc2C1=O,?,?,-7,-4,i,-8%
COc1ccc(NC(=O)N(C)[C@H]2C[C@H]3c4[nH]c5ccc(-c6ccc(OC)cc6)cc5c4CCN3C(=O)[C@H]2[C@H](C)O)cc1,·,?,-20,0,i,·
Cc1ccc(-c2cc3ncc(C(=O)c4cc([N+](=O)[O-])ccc4O)cn3n2)cc1,·,16µM*,·,-16,i,·
c1ccc(CCCNCC2COc3ccccc3O2)cc1 (stereo not drawn),-1%,i,?,17,i,-4%
Cc1nn(CC(=O)NCCCN2CCN(Cc3ccccc3)CC2)c(=O)c2cc(-c3ccccc3)nn12,-5%,i,-66*,-17,i,-11%
Clc1cccc(Cl)c1Cn1cnc2c(NCc3ccco3)ncnc21,16µM*,?,?,-10,3.5µM*,10µM*
Cc1cccc(-c2cc(C(=O)Nc3cccnc3)c3ccccc3n2)c1,?,?,28,5,?,0%
O=C(COc1ccccc1)NC(NC(=S)Nc1ccccc1C(=O)O)C(Cl)(Cl)Cl (stereo not drawn),14%,i,-77*,-1,i,4%
Cc1ccc2c(c1)cc(C(=O)NCc1ccc(F)cc1)n2C,·,i,·,11,i,·
C=CCOCCN(C)C1=NS(=O)(=O)c2cc([N+](=O)[O-])ccc21,?,?,6,19,i,9.2µM*
COC(=O)c1[nH]c2ccccc2c1NC(=O)CN1CCC(C(N)=O)(N2CCCCC2)CC1,24%,i,-54*,1,i,6%
N=c1c2c(-c3ccccc3)c(-c3ccccc3)n(Cc3ccco3)c2ncn1CCO,10µM*,i,-26,-12,i,-5%[9.22 µM]
CCn1c(CCNC(=O)c2ccc(C)cc2)nnc1SCc1ccc(Cl)c(Cl)c1,-5%,i,-17,-3,i,-2%
CC(C)C[C@H]1CN(CCCC[C@H]2CNC(=O)C(=O)N2CCc2ccccc2)C(=O)C(=O)N1Cc1ccccc1,·,i,-18,-3,i,·
COc1ccc(-c2noc(CC(=O)N(C)c3cccc(C)c3)n2)cc1,·,i,·,-14,i,·
COc1cccc2sc(Nc3nc(-c4ccncc4)cs3)nc12,21µM*,5.8µM*,-6,0,8.2µM*,?
O=S(=O)(c1ccc(Cl)cc1)c1nc(-c2ccco2)oc1SCc1ccc(F)cc1,·,i,·,4,?,·
SMILES,MCF10A rereplic,KB-3-1 cytotox,D3 antag,DRD3 agonist,KB-V1 cytotox,SW480 rerep
CCOC(=O)c1c(C)[nH]c(C)c1S(=O)(=O)NCCN1CCN(c2cc(Cl)ccc2C)CC1,0%,16µM*,?,-17,?,-6%
CN1CCN(c2nc(-c3cccnc3)nc3scc(-c4ccccc4)c23)CC1,18µM*,i,-15,-6,i,?
O=C(CCC1COc2ccccc2O1)Nc1ccccn1 (stereo not drawn),-3%,i,-4,-1,i,-8%
CCc1ccccc1OCCCCN1CCCC1,-1%,i,?,0,i,2%
COc1cccc(CNC(=O)Cn2c(=O)oc3cc(S(=O)(=O)N4CCCC4)ccc32)c1,·,i,·,-15,i,·
COc1ccc(NS(=O)(=O)c2cc(NC(=O)COc3ccc(OC)cc3)ccc2N2CCOCC2)cc1,-2%,i,3,-5,2.3µM*,-4%
Cc1ccc(-c2noc(CNC(=O)COc3cc(C)c(Br)c(C)c3)n2)cc1,·,·,·,-3,·,·
O=c1ccc2cc([N+](=O)[O-])c(CCO)cc2o1,2%,i,-52*,5,i,-10%
CN[C@H](CC(C)C)C(=O)N[C@H]1C(=O)N[C@@H](CC(N)=O)C(=O)N[C@H]2C(=O)N[C@H]3C(=O)N[C@H](C(=O)N[C@@H](C(=O)O)c4cc(O)cc(O)c4-c4cc3ccc4O)[C@H](O)c3ccc(c(Cl)c3)Oc3cc2cc(c3O[C@@H]2O[C@H](CO)[C@@H](O)[C@H](O)[C@H]2O[C@H]2C[C@](C)(N)C(O)[C@H](C)O2)Oc2ccc(cc2Cl)[C@H]1O (stereo partly drawn),·,·,·,3,·,·
CC(C)(C)Nc1c2ccccc2nc2ccccc12,15µM*,i,-19,4,i,23µM*
COC(=O)c1c(NC(=O)c2ccco2)sc2c1C(C(=O)OC)CC2 (stereo not drawn),23%,i,-50*,4,18µM*,15%
CC(=O)N1CCc2cc(S(=O)(=O)NCCC(=O)N3CCc4ccccc4C3)ccc21,2%,?,55,3,23µM*,0%
c1ccc(CC2CNc3ccccc3CN2)cc1 (stereo not drawn),20%,i,-52*,-5,i,-5%
Cc1ccc(S(=O)(=O)NN=C2CCC(C(C)(C)C)CC2)cc1[N+](=O)[O-] (stereo not drawn),8%,i,-11,-3,i,-2%
CN(CC(=O)Nc1cccc(F)c1)CC(=O)NC(c1ccccc1)c1ccccc1,15%,i,-28,-10,i,8%
O=C(NCc1ccncc1)/C(=N/O)c1ccccc1,-2%,i,-53*,9,i,-12%
COC(=O)c1sc(NC(=O)C2c3ccccc3Oc3ccccc32)c(C(=O)OC)c1C,11%,i,-12,7,12µM*,·
CCOc1ccc(N2CC(c3nc4ccccc4n3Cc3cccc(Cl)c3)CC2=O)cc1 (stereo not drawn),·,i,·,-1,i,·
CCOc1ccc(NC(=O)CC2C(=O)N(c3ccccc3)C(=O)N2Cc2ccc3c(c2)OCO3)cc1 (stereo not drawn),·,i,·,3,i,·
